In the library only some 0.3% were active in any assay of this set; here they are far more common.
mcGAS inh = blocks mouse cGAS activity; inhibition, % at 12.5 µM; recombinant cGAS, Kinase-Glo ATP depletion luminescence; 0.15% of 160,000 active
Target sequence (Q8C6L5 whole entry, looked up): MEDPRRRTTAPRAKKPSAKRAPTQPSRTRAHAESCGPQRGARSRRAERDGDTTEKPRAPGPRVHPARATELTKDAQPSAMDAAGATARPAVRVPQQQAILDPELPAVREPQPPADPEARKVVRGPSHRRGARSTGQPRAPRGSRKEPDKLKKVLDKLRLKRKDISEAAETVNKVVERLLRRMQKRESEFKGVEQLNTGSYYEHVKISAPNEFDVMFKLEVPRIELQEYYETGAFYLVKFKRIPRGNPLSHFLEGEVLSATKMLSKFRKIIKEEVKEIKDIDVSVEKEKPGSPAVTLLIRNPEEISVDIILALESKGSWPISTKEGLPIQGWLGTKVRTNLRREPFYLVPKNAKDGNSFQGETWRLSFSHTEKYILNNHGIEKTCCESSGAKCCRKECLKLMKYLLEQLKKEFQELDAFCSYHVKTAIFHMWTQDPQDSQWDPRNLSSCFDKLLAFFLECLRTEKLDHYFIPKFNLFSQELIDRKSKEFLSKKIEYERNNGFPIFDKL
hcGAS inh = inhibitors of human cGAS; 0.081% of 290,000 active; Q8N884; inhibition, % at 12.5 µM; recombinant h-cGAS, ATP depletion, Kinase-Glo luminescence
NPYLR7 ag = activates Aedes aegypti NPYLR7 receptor; 0.15% of 270,000 active; AID 1259423; activation, % at 10 µM; HEK293T NPYLR7/Galpha15, GCaMP6s calcium fluorescence; in the data active means activation above about 40%
A number is an active result; . = inactive; / = no result given; ! = a repeat was not active. Unless noted, no stated cut-off is given here; in the data, active means inhibition above about 40%; inactive means the rest.

SMILES | mcGAS inh | hcGAS inh | NPYLR7 ag
COc1ccc(C(=O)NCCn2ncc3c(N4CCCC4)nc(SC)nc32)cc1 | . | . | /
O=C1SC(Nc2ccc(Br)cc2)C(=O)N1c1ccccc1 (stereo unspecified) | . | . | 85
Oc1c(Br)cc(Br)cc1C=NC1CC1 | / | 53.0 | .
Cc1cc(C)cc(N2C(=O)CSC2c2ccc(NC(=O)CCl)cc2)c1 (stereo unspecified) | . | . | .
COCc1c(Br)c(C)nc(OCC(=O)N/N=C\c2cc(I)c(OCc3cccc4ccccc34)c(OC)c2)c1C#N | . | . | .
CCC(C)n1cc(/C=C2/C(=O)NC(=O)N(c3ccc4c(c3)OCO4)C2=O)c2ccccc21 (stereo unspecified) | / | . | 51.5
Cn1c(C(C#N)=Cc2ccsc2)nc2ccccc21 | . | . | .
Cc1nc(N)c(C#N)c(-c2cccs2)c1C | / | . | .
O=C(Nc1cccc2ccccc12)c1cn(-c2ccccc2)nc1-c1cccnc1 | . | . | .
CCCNC(=O)NCC(=O)N(C)Cc1ccc(Br)cc1 | / | . | .
CC1CC(C)CN(C(=O)C(C)N2CCN(S(=O)(=O)c3ccc(F)c(F)c3)CC2)C1 (stereo unspecified) | / | . | .
O=C(NCc1cccc(C(F)(F)F)c1)c1csc(CSc2nnc(Cc3ccccc3)n2-c2ccccc2)n1 | . | . | .
O=C(COc1ccc2c(c1)OCCO2)NCc1ccc(F)cc1 | / | . | /
Cn1c(-c2cccnc2)[n+](C)c2ccccc21 | / | . | .
CCCc1cc(=O)n2[nH]c(COC)c(-c3ccc(C)cc3)c2n1 | / | . | .
CC(C(=O)O)N1C(=O)/C(=C/c2ccc([N+](=O)[O-])cc2)SC1=S (stereo unspecified) | . | . | .
CCOc1ccc(NC(=O)NC/C=C(\C)CCC=C(C)C)cc1 | . | . | .
O=C(CCC1CCN(C(=O)C2=CCCC2)CC1)NCc1ccc(F)cc1 | / | . | .
O=C1c2ccc(O)c(O)c2C(=O)c2c(O)ccc(O)c21 | 79.4 | 46.8 | /
O=C(NC1CCN(C(=O)c2cc(-c3cccc(Cl)c3)n[nH]2)CC1)C1CCCCC1 | / | . | .
Cc1ncc(CNC(=O)N2CCC(C(C)C)CC2)s1 | / | . | .
CC(=O)OC[C@H]1O[C@@H](Oc2cc(OC(C)=O)c3c(=O)cc(-c4ccc(OC(C)=O)cc4)oc3c2)[C@H](OC(C)=O)[C@@H](OC(C)=O)[C@@H]1OC(C)=O | / | . | .
COc1cc(OC)c(C2=NOC3(CC(=O)N(c4cccc(Cl)c4)C3=O)C2)cc1OC (stereo unspecified) | / | . | 82.7
O=C(Nc1ccc(Cl)cn1)c1[nH]ncc1[N+](=O)[O-] | / | 60 | .
CCN(CC)CCCC(C)NC(=O)c1cc(-c2ccc(OC)cc2)nc2cc(-c3ccccc3)nn12 (stereo unspecified) | 90.5 | 91.2 | .
SMILES | mcGAS inh | hcGAS inh | NPYLR7 ag
CCCCC1CCCN1C(=O)c1sc(N)nc1CC (stereo unspecified) | / | . | .
CCN(CC)c1ccc(/C=C2\SC(=S)N(CC(=O)O)C2=O)c(O)c1 | . | . | 93.1
N#CC(C#N)=Cc1cn(-c2ccccc2)nc1-c1cc2ccccc2o1 | / | . | .
NC(=O)c1ccc(NCC(=O)N2CCC2c2ccc(Cl)cc2)cc1 (stereo unspecified) | . | . | .
COCCCNc1cnn(C23CC4CC(CC(C4)C2)C3)c(=O)c1Cl | . | . | /
Cc1nn(CC(=O)NC(C)(C)C)c(C)c1S(=O)(=O)NC(C)(C)C | / | . | .
COC(=O)c1cccc(CN2C(=O)C(C)Sc3ccc(S(C)(=O)=O)cc32)c1 (stereo unspecified) | / | . | .
N#CC1C(=N)SC(=N)C(C#N)C1c1ccccc1F (stereo unspecified) | 59 | 68! | 47!
O=C(NC1CCC[C@H]1OCc1ccccc1)c1cncn1-c1cccc(-c2cccc3c2sc2ccccc23)c1 (stereo partly specified) | . | . | .
CC(=O)C1=NN(c2ccccc2)C2C(=O)N(c3ccc(Br)cc3)C(=O)C12 (stereo unspecified) | . | . | .
O=C(O)c1csc(CSc2nnc(Cc3ccccc3)n2-c2cccc(C(F)(F)F)c2)n1 | . | . | 55.2
Cc1c(Cl)cccc1N=Nc1c(-c2ccccc2)[nH]n(-c2nc(-c3ccccc3)cs2)c1=O | . | 53.4 | .
C=C(C)COc1ccccc1C(=O)N(C)Cc1nc2ccccc2[nH]1 | / | . | .
O=C1NC(=S)N(c2ccc3ccccc3c2)C(=O)/C1=C/c1ccc(-c2cccc(C(=O)O)c2)o1 | 81 | 56 | .
COc1ccc([N+](=O)[O-])cc1NC(=O)CCl | 44.5 | . | .
O=C(NCc1cccc(I)c1)c1cncn1-c1ccc(-c2cc(C(F)(F)F)cc(C(F)(F)F)c2)cc1 | . | . | .
C=CCN1C(=O)/C(=C\c2ccc(O)cc2)SC1=S | . | . | 54.9
CN1CCC(=C2c3ccccc3Sc3ccccc32)CC1 | . | . | 54!
COc1cc([N+](=O)[O-])ccc1NC(=O)CCl | 69.6 | . | .
Cn1nc(-c2ccc(F)cc2)nc2c(=O)n(C)c(=O)nc1-2 | 67.3 | . | .
COc1ccc(C(=O)CSc2nnc(C)n2-c2cccc(C)c2)cc1 | . | . | .
COc1ccc(-n2ccnc2-c2cccc(OC)c2OC)cn1 | . | . | .
Nc1nnc(-c2ccccc2)o1 | / | . | .
COc1ccc(C(=O)O)cc1Oc1nc(Cc2ccccc2)ns1 | / | . | .
Nc1ccccc1-c1nc(-c2ccccc2)nc2ccccc12 | . | . | .
SMILES | mcGAS inh | hcGAS inh | NPYLR7 ag
CC(=O)NC1CCN(c2cc(C)c3cc4c(cc3n2)CCC4)CC1 | / | . | .
Cc1cc(C)nc(SCc2cc(=O)c(OC(=O)C3c4ccccc4Oc4ccccc43)co2)n1 | 93 | . | .
CCCCCCCC(=O)N(Cc1ccc(OS(=O)(=O)c2ccc(F)cc2)cc1)C(C)CC (stereo unspecified) | . | . | .
O=C(c1ccccc1)c1ccc2c3c(cccc13)C(=O)N(c1ccccc1)C2=O | . | . | .
COc1cccc(OC)c1OCCCOc1ccc([N+](=O)[O-])cc1 | / | . | .
COc1cc2c(cc1OC)C(c1c(F)cccc1Cl)N(C(=O)Nc1ccccc1C)CC2 (stereo unspecified) | . | . | .
CCCc1ccccc1N1C(=O)CSC1c1ccc(NC(=O)CCl)cc1 (stereo unspecified) | . | . | 42
O=C1c2cccc3c([N+](=O)[O-])ccc(c23)C(=O)N1c1ccc([N+](=O)[O-])cc1 | . | . | .
O=c1oc2c(CN3CCN(CCO)CC3)c(O)ccc2cc1-c1ccc(Cl)cc1 | . | . | .
c1cncc(-c2nc(N3CCCC4CCCCC43)c3ccccc3n2)c1 (stereo unspecified) | . | . | .
Cc1nc(C(C)C)sc1C(=O)N1CCNCC1C(=O)N1CCCC1 (stereo unspecified) | / | . | .
Cc1[nH]c(/C=C2\C(=O)Nc3ccc(S(=O)(=O)N(C)c4cccc(Cl)c4)cc32)c(C)c1C(=O)N1CCN(C)CC1 | . | . | .
Cc1nn(C)c(Cl)c1/C=C1/CCCc2c1nc1ccccc1c2C(=O)O | . | . | 57
CCCC(=O)N(CC(=O)N(CCCOC)Cc1cccn1Cc1cccc(C(F)(F)F)c1)Cc1ccccc1 | . | . | .
O=C(c1cnccn1)N1CCc2[nH]c3c(Cl)cc(Cl)cc3c2C1 | . | . | .
O=C(c1ccccn1)C1CCCN(Cc2nc(Cc3cccc(C(F)(F)F)c3)no2)C1 (stereo unspecified) | / | . | .
